Screening results deposited in PubChem BioAssay by National Center for Advancing Translational Sciences (NCATS).
MARV entry inh: qHTS for inhibitors of binding or entry into cells for Marburg Virus; AID 540276, 2011; Potency, µM (top dose mostly 37.8 µM), for the others: at the top dose activity change, negative = inhibition, most hits filed as inhibitors; hit rate 1.8% among 300,000; Marburg virus pseudotyped entry inhibition, cell reporter; calls by dose curve; tested in HEK293 cells
HCV inh: qHTS Assay for Inhibitors of Hepatitis C Virus (HCV); Huh7.5.1 HCVcc-Cre infection, luciferase reporter, 44 h; Potency, µM (series often up to 41.8 µM), for inactives: at the highest dose activity change, negative = inhibition, usual class: inhibitors; hit rate 3.4% among 340,000; AID 651820, 2012
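Cells (1,000/well) were plated 4 h before compound, then infected with HCVcc-Cre virus (~0.5 moi). After 44 h further culture, infection was read as luciferase luminescence following a 15 min substrate incubation at room temperature.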
FMDV antiviral: High Throughput Screening for Foot and Mouth Disease Virus Antivirals; FMDV antiviral cell-based qHTS; Potency, µM (titrated, usually from 57.9 µM), inactives show at the top dose activity change, negative = inhibition, most hits filed as inhibitors; hit rate 1.2% among 410,000; calls by dose curve; tested in HEK293T cells; further: read-out not given here; nearly all actives have a fitted effect of over 45% in size
LASV entry inh: qHTS for Inhibitors of binding or entry into cells for Lassa Virus; Lassa virus pseudotype entry inhibition, cell reporter; Potency, µM (highest dose often 37.9 µM), for the others: at the highest dose activity change, negative = inhibition, usual class: inhibitors; hit rate 1.2% among 300,000; AID 540256, 2011; calls by dose curve; tested in HEK293 cells; further: nearly all actives have a fitted effect of over 50% in size
RE007 growth inh: qHTS Assay for Inhibitors of the HIV-1 protein Vpr; S. pombe RE007 Vpr strain, BacTiter-Glo ATP luminescence, 24 h; Potency, µM (doses to about 92.2 µM), without a hit: at the highest dose activity change, negative = less growth, usual class: inhibitors; hit rate 0.21% among 360,000; active means well fitted falling curve with a large enough effect; inconclusive means small, poorly fitted or top-dose-only effect; inactive means no such curve, though single readings can be large or run the other way; further: nearly all actives have a fitted effect of over 50% in size
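Fission yeast strain RE007, carrying one chromosomally integrated HIV-1 vpr copy, was seeded at OD 0.01 in PMG+AL medium with 23 nL pinned compound. After 24 h at 30 °C and 99% humidity, viability was read by BacTiter-Glo luminescence.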
Sm TGR inh: qHTS Assay for the Inhibitors of Schistosoma Mansoni Peroxiredoxins; hit rate 3% among 360,000; AID 485364, 2010; Potency, µM (titrated, usually from 114 µM), inactives show at the top dose activity change, negative = inhibition, usual class: inhibitors; purified TGR, DTNB reduction, TNB absorbance 405 nm; further: nearly all actives have a fitted effect of over 60% in size
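TGR 20 nM + NADPH 100 uM (dispensed conc.), cpd preinc 15 min RT; start with NADPH (500 uM addition) then DTNB (15 mM addition). Kinetic TNB absorbance, 405 nm filter. Four-parameter Hill fit across titration.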
An asterisk follows results filed as active; u = inconclusive; x = no result shown; ! = a repeat was not active; [ ] = dose if it differs, or a comment. An excerpt weighted towards active compounds, which were near 7.2% of everything screened. Unless noted, the call rests on the fitted dose curve; in most records, active means well fitted curve in the direction sought with a large enough effect; inconclusive means small, poorly fitted or top-dose-only effect, or another doubt; inactive means no such curve, though single readings can be large; an effect the other way counts as inactive or inconclusive. On the % scale 0 is the no-effect control and ±100 the full control effect; potency means the concentration at half of the fitted maximal effect.

SMILES	MARV entry inh	HCV inh	FMDV antiviral	LASV entry inh	RE007 growth inh	Sm TGR inh
O=C(/C=C\c1ccco1)Nc1nc(-c2ccccc2)cs1	u	19%	24%	u	18%	u
CC(=O)c1ccc(S(=O)(=O)N(C)C(C)CCc2ccco2)cc1 (centres undefined)	x	4%	-3%	x	-6%	40µM*
COc1cc([C@@H]2C(C#N)=C(N)Oc3cc(C)n(CCN4CCOCC4)c(=O)c32)cc(OC)c1OC	0%	x	x	x	x	x
CCOC(=O)c1c(C)n(Cc2ccccc2)c2ccc(OCC(O)CN3C(=O)CNC3=O)cc12 (centres undefined)	3%	8.9µM*	-5%	-20%	3%	3%
C[N+](C)(C)Cc1ccccc1	11%	1%[8.37 µM]	35µM*	-2%	24%	5%
COc1cccc(CN(C)C(=O)c2cnn(-c3ncc4c(n3)-c3ccccc3CCC4)c2C)c1	x	x	-29%	x	x	x
COc1ccc(C(C)=O)cc1COC(=O)c1cc(C)oc1C	-12%	u	-7%	-11%	0%	u
COc1ccccc1C(=O)N1CCOc2ccc(C(C)(O)CCn3cccn3)cc2C1 (centres undefined)	x	x	-1%	x	x	x
Cc1cc(C(=O)CN2C(=O)NC(c3ccccc3)(c3ccccc3)C2=O)c(C)n1Cc1ccco1	u	-7%	44%	-1%	7%	-17%
CCOC(=O)C1(CC2CCCCO2)CCN(Cc2cc3ccccc3[nH]2)CC1 (centres undefined)	u	u	-23%	10µM*	6%	16%
CCOC(=O)CC[C@H](NC(=O)Cn1cnc2c(SC)nc(N)nc21)C(=O)OCC	x	-3%	0%	x	-16%	x
COc1cc(CNCc2ccccn2)ccc1OCC(=O)NC1CCCCC1	-5%	10%	-13%	-9%	-9%	9%
COc1ccc(OC)c(-c2csc(NC(=O)CSc3ccccc3)n2)c1	u	u	0%	16µM*	1%	4%
CN(C)CCCN(Cc1ccccc1)C(=S)Nc1cccc(C(F)(F)F)c1	u	11µM*	-15%	u	6%	0%
CC(C)COc1ccc(C/C(N)=N/n2cnnc2)cc1	1µM*	14µM*	-17%	u	6%	x
Cc1ccc2[nH]c3c(Cl)ncnc3c2c1	-20%[46.1 µM]	-6%	-5%	4%	34%	13%
Cc1cc(N)c2ccccc2[n+]1CCCCCCCCCCCCCC[n+]1c(C)cc(N)c2ccccc21	8.9µM*	x	x	x	x	x
Cc1cccc(OCC(=O)Nc2ccc3oc(-c4ccccc4F)nc3c2)c1	13%[46.1 µM]	x	-3%	u	x	0%
Cc1c(C(=O)NCc2ccco2)cnn1-c1ncc2c(n1)-c1ccccc1CC2	x	x	48%	x	x	x
COc1ccc(-n2c(=O)c(-c3ccc(Cl)cc3)nc3cnc(N4CCOCC4)nc32)cc1	x	x	-6%	x	x	x
Nc1[nH]c2cc([N+](=O)[O-])ccc2c1-c1ccccn1	-25%[46.1 µM]	13µM*	-8%	-29%[46.1 µM]	-5%	-6%
COc1ccc(Br)cc1/C=c1\sc2nc(-c3ccco3)nn2c1=O	18%	41%	-7%	9%	6%	13µM*
COc1ccc(-c2ccnc(-n3ncc(C(=O)NCc4ccon4)c3C3CC3)n2)cc1F	x	x	-10%	x	x	x
Cc1oc(-c2ccccc2NC(=O)C2CCCO2)nc1CNC(=O)c1[nH]c2c(C)ccc(C)c2c1C (centres undefined)	x	x	-14%	x	x	x
CCOc1cc(C(=O)N(Cc2nc(-c3ccc(C)cc3)no2)C(C)C)cc(OCC)c1OCC	-6%[46.1 µM]	x	u	24%[46.1 µM]	x	6%
SMILES	MARV entry inh	HCV inh	FMDV antiviral	LASV entry inh	RE007 growth inh	Sm TGR inh
O=C(CCc1ccccc1)c1ccc2c(c1)OCCCO2	22%	1%	39%	u	-23%	-7%
COC(=O)c1cc(NC(=O)CN(c2ccccc2)S(=O)(=O)N(C)C)ccc1Cl	u	x	0%	-13%[46.1 µM]	x	6%
Cc1ccc(C)c(OC2=NS(=O)(=O)c3ccccc32)c1	-39%[46.1 µM]	-8%	35µM*	0%[46.1 µM]	-9%	-16%
COCCCn1c(N)c(C(=O)NCc2ccco2)c2nc3ccccc3nc21	-25%[46.1 µM]	-30%	-27%	-1%[46.1 µM]	5%	7.1µM*
COc1ccc(C2C(=O)N(C3CCCCC3)CC(=O)N2Cc2ccco2)cc1 (centres undefined)	18%	-5%	-18%	u	2%	32µM*
O=[N+]([O-])c1cc2no[n+]([O-])c2cc1N1CCCCC1	2%	u	32µM*	-17%	u	x
OC(C#CCN1CCOCC1)(c1ccccc1)C1CC1 (centres undefined)	7%	-5%	14%	-9%	-6%	50µM*
COc1cc(/C=N/NC(=S)Nc2cccc(Cl)c2C)ccc1OCC(=O)N1CC(C)OC(C)C1 (centres undefined)	u	11µM*	u	u	-1%	-4%
Clc1ccc(-c2csc(N3CCOCC3)n2)cc1	u	-9%	18%	u	-19%	-1%
COc1cccc(C2CC(=O)N3CN(C4CCCCC4)CSC3=C2C#N)c1 (centres undefined)	-3%[46.1 µM]	x	-14%	14%[46.1 µM]	x	2.5µM*
CC1=C(C(=O)Nc2cccnc2)C(c2cccc(Br)c2)n2nc(SCc3ccccc3)nc2N1 (centres undefined)	-1%[46.1 µM]	x	-8%	u	x	-16%
CCOC(=O)Cc1csc(NC(=O)c2c(O)c3ccccc3n(CCC(C)C)c2=O)n1	u	10µM*	-21%	-10%	-9%	-5%
O=C(NCc1ccco1)c1ccc(Cn2c(SCc3ccccc3)nc3cccnc32)cc1	x	x	3%	22%[46.1 µM]	x	-1%
Cc1nc2scc(-c3ccco3)c2c(=O)n1/N=C/N(C)C	u	20%	x	-8%	-11%	25µM*
Cc1nc2ccc(NC(=O)c3ccc(Cl)s3)cc2s1	x	u	21%	x	-2%	3%
Cc1ccc(-c2nc(CS(=O)CC(=O)NCc3ccc(Cl)cc3)c(C)o2)cc1 (centres undefined)	x	11µM*	-12%	x	-7%	u
O=C(CCc1nc(-c2ccccc2F)no1)Nc1cccc(C(F)(F)F)c1	-2%[46.1 µM]	x	-23%	12%[46.1 µM]	x	-10%
Cc1ccc(-c2nn3c(C)nnc3s2)cc1NC(=O)c1ccc(-c2ccc(Cl)cc2Cl)o1	15µM*	u	-5%	u	8%	u
COc1cc(CNCCc2ccccc2)ccc1OCC(=O)NC(C)(C)C	11µM*	-24%	-9%	-10%	-14%	20%
CCOC(=O)c1c(-c2ccccc2)oc2ccc(OCC)cc12	-25%[46.1 µM]	u	-17%	-7%	u	4%
